# Assay results reported in the supplement of paper PMC6555819.
# Tests used:
# Experiment in all cases: PBM binding z-score (relative to random genomic background probes); higher = stronger binding; sequences stand for … in GC…GCGATTGACAGCGTAGAATGAAGG
# [1] = system: FXR:RXRa (NR concentration 270 nM, RXRa partner concentration 90 nM)
# Summary of the method: (§1)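 Antibodies against each partner of ligand-free nuclear receptor dimers (one per run) detected binding on custom Agilent 4×180K protein-binding microarrays after 1 h incubation. The double-stranded probes had 34-nt variable regions carrying direct-repeat seeds, single-nucleotide variants, half-site ablations and random human genomic background sequences. Binding z-scores, from regression-normalized fluorescence, use the random background probes as reference.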
# [2] = system: LXRa:RXRa (NR concentration 270 nM, RXRa partner concentration 90 nM)
# Summary of the method: as §1
# [3] = system: LXRa homodimer (NR concentration 270 nM)
# Summary of the method: as §1
# [4] = system: LXRb:RXRa (NR concentration 270 nM, RXRa partner concentration 90 nM)
# Summary of the method: as §1
# [5] = system: LXRb homodimer (NR concentration 270 nM)
# Summary of the method: as §1
# [6] = system: PPARa:RXRa (NR concentration 270 nM, RXRa partner concentration 90 nM)
# Summary of the method: as §1
# [7] = system: PPARg:RXRa (NR concentration 180 nM, RXRa partner concentration 90 nM)
# Summary of the method: as §1
# [8] = system: PPARg:RXRa 270nM:90nM, anti-RXR (NR concentration 270 nM, RXRa partner concentration 90 nM)
# Summary of the method: as §1
# [9] = system: PPARg:RXRa 30nM:10nM, anti-RXR (NR concentration 30 nM, RXRa partner concentration 10 nM)
# Summary of the method: as §1
# [10] = system: PPARg:RXRa 90nM:30nM, anti-RXR (NR concentration 90 nM, RXRa partner concentration 30 nM)
# Summary of the method: as §1
# [11] = system: PPARg:RXRa DBDmut IVT, anti-RXR (DBD mutation: RXRa K156A/R161A, NR concentration 270 nM, RXRa partner concentration 90 nM)
# Summary of the method: as §1
# [12] = system: PPARg:RXRa IVT, anti-PPARg (NR concentration 270 nM, RXRa partner concentration 90 nM)
# Summary of the method: as §1
# [13] = system: PPARg DBDmut:RXRa IVT, anti-PPARg (DBD mutation: PPARg1 K132A/R137A, NR concentration 270 nM, RXRa partner concentration 90 nM)
# Summary of the method: as §1
# [14] = system: PPARg DBDmut IVT, anti-PPARg (DBD mutation: PPARg1 K132A/R137A, NR concentration 270 nM)
# Summary of the method: as §1
# [15] = system: PPARg homodimer (NR concentration 180 nM)
# Summary of the method: as §1
# [16] = system: PXR:RXRa (NR concentration 270 nM, RXRa partner concentration 90 nM)
# Summary of the method: as §1
# [17] = system: PXR homodimer (NR concentration 270 nM)
# Summary of the method: as §1
# [18] = system: RARa:RXR (NR concentration 270 nM, RXRa partner concentration 90 nM)
# Summary of the method: as §1
# [19] = system: RARa homodimer (NR concentration 270 nM)
# Summary of the method: as §1
# [20] = system: RARb:RXRa (NR concentration 270 nM, RXRa partner concentration 90 nM)
# Summary of the method: as §1
Sequence,PBM binding z-score [1],PBM binding z-score [2],PBM binding z-score [3],PBM binding z-score [4],PBM binding z-score [5],PBM binding z-score [6],PBM binding z-score [7],PBM binding z-score [8],PBM binding z-score [9],PBM binding z-score [10],PBM binding z-score [11],PBM binding z-score [12],PBM binding z-score [13],PBM binding z-score [14],PBM binding z-score [15],PBM binding z-score [16],PBM binding z-score [17],PBM binding z-score [18],PBM binding z-score [19],PBM binding z-score [20]
AGAATCAGGTTATACGTAGATCAGGGAAGAAAGT,0.826,0.893,0.313,0.875,0.265,1.63,1.11,1.38,0.762,0.859,3.66,2.1,1.47,0.861,0.756,0.61,0.471,0.799,0.86,0.961
GCATATTGGTAATACAAGGTGAAAGTCCGATTGT,0.142,-0.00547,0.127,0.0375,-0.19,0.519,0.364,0.443,0.33,0.00917,0.078,0.938,1.13,0.842,0.326,0.0953,0.0473,0.645,-0.0157,0.266
TGAATGAGGTTAACGATCAGGGAACGTGGCGTCG,1.98,1.82,-0.477,0.806,-0.194,3.2,2.41,2.48,0.951,1.83,2.53,2.98,0.909,0.129,0.132,0.809,-0.38,2.15,-0.0277,2.01
CGTCCAAGGTCAACGGTCAGTGAAGAGATGACGG,7.38,5.09,1.45,4.23,0.938,6.03,6.01,5.78,2.86,4.85,3.45,4.39,0.975,0.233,2.65,4.02,0.701,4.66,0.466,5.55
TGAATGAGGTTCTAAGATCAGGGAACGTTGCAAA,-0.725,-0.693,-0.989,-0.763,-0.398,-0.344,-0.0951,-0.03,-0.103,0.161,-0.614,0.0916,-0.614,-0.528,-0.83,-0.331,-0.563,-0.599,-0.564,-0.67
CCTTACGGGTCTCTGACAGGTTATAGCATTTGGA,-0.234,0.159,-0.00475,-0.0139,-0.262,0.166,0.168,0.115,-0.351,-0.00111,0.625,-0.443,-0.515,-0.237,0.678,-0.13,-0.251,0.185,0.262,0.256
TCTATTAGTTGAAGGGCAACCGACGAGTCCGTTT,0.607,1.21,0.32,0.682,0.453,0.751,0.154,2.11,3.61,2.69,2.35,0.776,1.09,0.986,1.26,1,1.32,0.605,0.801,1.61
CCTAGGTGGTCAGGAGGTCACACACCGGATATGA,3.9,3.3,1.72,3.05,0.062,3.95,3.45,3.53,1.29,3.03,0.549,3.02,-0.0513,-0.161,3.26,4.04,1.33,4.78,1.85,3.71
GCTTGTAGATCAAGGTTAAAAAAGACTAAGCTAA,0.221,1.35,-0.113,0.828,-0.501,1.84,1.19,2.38,0.522,1.79,1.05,1.23,0.281,0.272,0.282,0.574,-0.0589,1.15,0.0785,0.688
ATCGAAAGGTCGAGGTCAGTATAGAGAAAGGGAA,5.77,4.62,1.15,4.12,1.14,5.3,4.76,5.12,2.04,4.08,0.84,3.1,1.71,1.29,3.42,4.33,1.7,4.81,2.18,5.1
ATCGAAAGGTCGTGGGGTGAGTATACAGAAAGGC,6.2,4.88,0.955,4.76,2.35,5.78,5.25,5.38,2.16,3.9,1.35,2.93,1.62,1.78,2.39,4.24,1.2,4.98,2.03,4.47
CAGCCTAGGTCAGGGCGAGTATAGGAGGAACGTT,1.8,0.876,-0.437,0.505,-1.08,2.07,1.03,1.29,0.157,0.783,1.68,1.54,-1.19,-1.55,0.665,0.305,-0.665,1.11,-0.626,3.19
TAGCCTAGGTCTTTCAGGGGCCAGTATAGAAAGC,-0.49,-0.379,-0.527,-0.066,-0.296,-0.263,-0.284,-0.623,-0.57,-0.453,-0.411,0.431,-0.836,0.0901,-0.27,-0.417,-0.804,-0.214,-1.24,0.577
CTCGAAAGGTTGGTTGAGGTGAGTATACGGATAA,1.15,0.487,-0.0312,0.38,-0.269,0.843,-0.0296,0.107,0.0087,0.291,-0.057,0.667,-0.538,-0.309,0.774,1.11,0.376,1.09,0.368,1.17
GATACAGGGTCAAGGCCAGAGTCCGCGTATTGAT,6.15,4.03,-0.217,3.58,0.0048,5.35,5.26,5.31,1.52,3.89,2.59,3.9,-0.201,-0.204,1.62,3.79,0.344,4.03,0.185,4.39
TTACCAAGGAGAGCTGAGGTCGTTGATCCAACTC,0.524,-0.0675,-0.298,0.248,-1.1,0.632,-0.233,0.453,0.297,0.316,-0.667,-0.449,-0.504,-0.387,0.217,1.29,0.364,0.846,-0.664,0.145
ATCTCTAGGTAAAGACAGTTCAGTGAATGCAAAT,0.377,2.43,0.934,0.745,0.542,0.628,0.336,0.491,0.147,0.518,2.12,1.73,0.488,0.666,0.86,1.61,1,0.704,1.05,0.625
CGTCAAAGTTCAGCTAAGGTAACGTAAAGCACGC,4.58,4.17,1.68,2.31,0.319,3.68,3.16,3.94,1.03,2.96,0.23,1.25,0.517,-0.309,1.44,4,1.56,3.29,1.13,4.65
CCGACTGGGGCATAAAGGTTACCATACCATCCGG,0.385,0.747,-0.0869,0.923,-0.959,2.47,3.04,3.77,2.08,3.81,1.89,3.25,-0.548,-1.23,1.42,1.3,-0.303,1.83,0.301,1.89
AGAATGAGGTTACCAAATATCAGGGAAACGCTTG,1.57,2.74,-0.144,1.81,-0.351,3.3,2.58,2.84,1.07,2.04,4.3,3.78,1.63,0.617,0.301,1.05,0.00391,1.77,-0.0256,2.1
ATCGAAAGGTCGTGAGGTGAGGATACAGAAAGGC,5.69,4.09,0.323,3.37,0.581,5.08,4.41,4.73,1.86,3.51,0.406,2.89,1.55,0.615,2.28,3.3,0.684,4.61,1.12,4.13
CAGCCTAGGTCTGGGCCAGTATAGGAGGAACGTT,-0.847,-0.864,-0.89,-1.05,-1.28,-0.798,-0.286,-0.953,-0.869,-0.961,-0.647,-0.716,-1.17,-1.97,-0.842,-0.944,-0.644,-0.724,-0.886,-0.54
AGTCAAAGTTCACTAGATAACGTAAGATTCAGCT,4.55,4.91,2.72,2.91,1.04,3.97,5.54,5.7,2.23,4.53,0.283,2.53,1.22,1.17,2.06,3.77,3.07,2.89,1.09,4.66
GCGACTGGGGCATCAGCATGTTACCATAACTTAA,-0.56,-0.551,-0.462,0.363,-0.493,0.258,0.836,0.643,-0.13,-0.0118,3.55,2.94,-0.0811,-0.739,-0.0822,-0.238,-0.758,-0.253,-0.423,0.376
GTGACTGGGGCATCAGCAGGTTACCATAACTTAA,0.0842,0.236,-0.049,0.942,-0.399,1.75,1.86,1.89,0.217,0.996,4.3,4.9,0.566,0.266,0.222,0.254,0.042,0.669,-0.0196,1.09
CCTACCGGGCCAAGGTCATTGATCAGTCAAAGCA,3.14,3.01,1.23,2.66,-0.522,3.66,1.86,2.48,0.154,1.76,0.244,1.19,-0.794,-1.36,1.88,3.79,1.52,4,0.296,3.42
ACAGAGAGGTGATGAAGGTAACTCAGGCTATCAT,0.1,-0.0398,-0.296,0.23,0.0774,0.952,0.708,0.305,0.188,0.328,1.04,1.11,0.359,-0.0267,0.505,0.0565,0.268,0.393,0.478,0.825
CGACCTAGGTCATCCAGGACAGTGAATACATTGA,5.2,3.44,0.586,2.78,0.0681,4.33,3.93,3.43,1.07,2.59,3.28,3.89,-0.0715,0.195,2.02,2.45,0.923,3.21,0.643,4
CCTCGGACGACAACAGGAGGTCAGAGCTGCCAGA,0.715,1.65,1.91,1.42,0.113,1.73,0.478,-0.0139,-0.511,-0.34,-0.649,0.0157,-0.728,-1.24,1.84,1.67,0.467,2.11,0.372,1.96
